Most compounds without a hit are left out; they make up all but 3.7% or so of the library.
BoNT A protease: BoNT A light chain protease inhibition; multiplex microsphere protease substrate cleavage, flow cytometry; inhibition, % at 10 µM; 360,000 compounds, 0.17% hits; AID 588499; note: plate controls were buffer without enzyme for full effect and enzyme alone for no effect
Autofluor counter: counter-screen for toxin protease inhibitors: compound fluorescence. compound autofluorescence counterscreen, microsphere flow cytometry; hits give high values. fluorescence intensity (no concentration beside the values). 360,000 compounds, 3.1% hits. AID 624483; in the data active = fluorescence intensity above about 16000; inconclusive = no clear call, values can overlap the other calls
Anthrax LF prot: blocks Bacillus anthracis lethal factor protease. P15917. multiplex microsphere protease cleavage assay, LF. inhibition, % at 10 µM. 360,000 compounds, 0.12% hits. AID 588501; note: plate controls were buffer without enzyme for full effect and enzyme alone for no effect
MazEF act: increases E. coli MazEF RNase cleavage of RNA | FAM/BHQ RNA-DNA oligo cleavage fluorescence, 5 h | P0AE70 | AID 504720 | activation, % at 20 µM | 350,000 compounds, 0.32% hits; in the data active = activation above about 50%
Target sequence (P0AE70 whole entry, looked up): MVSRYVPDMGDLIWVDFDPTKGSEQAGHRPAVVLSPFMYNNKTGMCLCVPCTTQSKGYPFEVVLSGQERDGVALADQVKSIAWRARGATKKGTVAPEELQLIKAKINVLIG
BoNT F protease: inhibitors of Botulinum neurotoxin F light chain protease; 360,000 compounds, 0.22% hits; inhibition, % at 10 µM; Multiplex microsphere protease cleavage assay, flow cytometry; in the data active = inhibition above about 35%, passing the limit was not always enough; inconclusive = no clear call, values can overlap the other calls; note: plate controls were buffer without enzyme for full effect and enzyme alone for no effect
* hit, by the source's call; ? = inconclusive; . = not tested or not shown; ! = not active in a repeat. Cut-off read from the data, not from the text of the source, unless noted: active = inhibition above about 30%; inconclusive = no clear call, values can overlap the other calls; inactive = below that.

SMILES | BoNT A protease | Autofluor counter | Anthrax LF prot | MazEF act | BoNT F protease
COc1ccc(N(CC(O)CN2C(=O)NC(C)(C)C2=O)S(=O)(=O)c2ccccc2)cc1 (centres undefined) | -0.7 | 23290* | -0.5 | -1.1 | -1.5
CCCCN1CC(C(=O)NCc2ccc(C)cc2)CC1=O (centres undefined) | 1.4 | 18906* | -4.2 | -34.1 | -0.6
O=C(NCc1ccco1)C1CN(S(=O)(=O)c2ccccc2)CCN1S(=O)(=O)c1ccccc1 (centres undefined) | 4.4 | 20955* | 1.3 | -0.6 | 6.3
Cc1c(/C=N/NC(=O)c2ccc(O)cc2)c2ccccn2c1C(=O)c1ccc(F)cc1 | 1.1 | 2752 | 0.2 | 5.6 | -10.4
Cc1nc2ccccc2cc1C(=O)N/N=C/c1cccs1 | 3.3 | 2060 | 1.4 | 11.7 | 37.6*
Cc1ccc(-c2nc(C#N)c(NCCN3CCCCC3)o2)cc1 | ? | 22423* | -2.9 | -1.8 | -10.9
COc1cc(OC)cc(C(=O)Nc2ncc3c(n2)CC(C)CC3=O)c1 (centres undefined) | 0.8 | 2092 | -1.3 | 6.8 | 5.4
Cc1cc2cc(CN(Cc3ccc4c(c3)OCO4)C(=O)c3ccco3)c(=O)[nH]c2cc1C | -0.1 | 3173 | 2.0 | -1.2 | -0.4
COc1ccc(C2C3=C(CC(C)(C)CC3=O)Oc3ncn(CC(C)C)c(=N)c32)cc1 (centres undefined) | -0.8 | 3290 | -0.5 | 11.5 | -0.6
Cc1cc(OCC(=O)NCc2ccc(S(N)(=O)=O)cc2)c2c3c(c(=O)oc2c1)CCC3 | 0.2 | 4018 | -1.8 | 71.9* | 3.8
CS(=O)(=O)N(Cc1ccccc1)c1ccccc1C(=O)Nc1ccccc1C(=O)NCc1ccco1 | -1.5 | 23578* | -5.2 | -3.4 | -2.5
C#CCONC(=O)c1cc(OCC(F)(F)F)ccc1OCC(F)(F)F | 0.0 | 22449* | -7.3 | 3.4 | -3.3
COc1ccccc1NC(=O)/C(=N/OCc1ccc(F)cc1)C(C)=O | 0.0 | 2209 | -0.4 | 74.6* | -3.3
O=[N+]([O-])c1cccc(N(CC2CO2)S(=O)(=O)c2ccccc2)c1 (centres undefined) | 0.6 | 4956 | 2.6 | -15.6 | 9.0
O=C1COc2ccc(C(=O)CSc3nnc(Cc4cccs4)n3-c3ccc(Cl)cc3)cc2N1 | 7.2 | 17966* | 1.5 | -0.9 | 10.6
Cc1cccc(Nc2nc(C)cc(C)c2C#N)c1 | -0.7 | 4028 | -6.9 | 5.8 | ?
CCOC(=O)c1c(C)[nH]c(C(=O)OCC(=O)Nc2sccc2C(N)=O)c1C | -3.5 | 5847 | 0.3 | -16.8 | -9.3
Cc1ccccc1NC(=O)N1CCN(c2ncccn2)CC1 | 0.0 | 2444 | -0.6 | 3.9 | -0.6
COc1ccc(CC(=O)Nc2ccc(S(=O)(=O)N(C)C)cc2)cc1OC | -0.2 | 4813 | -6.4 | 3.2 | -10.9
O=C(c1cccn2c(=O)c3ccccc3nc12)N1CCN(c2ccccn2)CC1 | -3.1 | 23291* | 2.0 | -6.3 | -2.1
CC(C)n1c(SCC(=O)Nc2nncs2)nnc1-c1ccco1 | . | . | . | 0.4 | .
CCc1cccc(NC(=O)CSc2nnc(Cc3ccc(OC)cc3)c(=O)[nH]2)c1 | . | . | . | -3.8 | .
CCC(=O)Oc1cccc(C(=O)Nc2cccc(NC(=O)c3ccco3)c2)c1 | 0.2 | 5944 | 2.6 | -17.9 | 3.9
CCOC(=O)Cn1c(=O)c(-c2ccccc2NCc2ccccc2)nc2ccccc21 | -0.6 | 10340 | -7.2 | 61.2* | -4.4
CCSc1nc2c(sc3ccccc32)c(=O)n1C(C)C | 0.8 | 23016* | -0.1 | 10.1 | 0.0
SMILES | BoNT A protease | Autofluor counter | Anthrax LF prot | MazEF act | BoNT F protease
Cc1ccc(N(CC2CO2)S(=O)(=O)c2ccc([N+](=O)[O-])cc2)cc1 (centres undefined) | -1.5 | 4607 | -2.5 | 4.5 | -1.8
N#C/C(=C\c1ccccc1[N+](=O)[O-])c1nc(C2CC2)cs1 | 1.2 | 7653 | -3.4 | -4.8 | -0.4
CCCCNC(=O)CN1C(=O)NC(CCc2ccccc2)C1=O (centres undefined) | 0.5 | 6405 | -3.7 | 0.9 | 1.1
COC(=O)[C@H](CO)N1C(=O)[C@@H]2[C@H](C1=O)C1C=C[C@H]2C1 | 0.2 | 2907 | -3.2 | 3.7 | -1.5
CCN(CCNc1ccc([N+](=O)[O-])c2cccnc12)S(=O)(=O)c1ccccc1 | 3.6 | 10277 | 1.2 | 138.3* | 4.1
CC(C)C(=O)Nc1cccc(C(=O)NCc2ccc(S(N)(=O)=O)cc2)c1 | 7.2 | 18546* | -16.2 | 4.1 | 12.5
NC(=NCc1ccc2c(c1)OCO2)NC(=O)c1ccccc1 | 6.2 | 4326 | -7.7 | 1.5 | 45.3*
Cc1cc(C)c(C#N)c(Nc2ccccc2)n1 | -3.9 | 21778* | -0.3 | 1.0 | -5.8
Cc1cc2n(n1)SC(Nc1ccc(F)c(Cl)c1)N2 (centres undefined) | ? | 20632* | 0.6 | -7.0 | -3.8

Source: PubChem (several laboratories)
